# Measurements reported in PubChem BioAssay.
# Active and inactive are the calls of the source.
# What was measured:
# [1] = test system: Plasmodium falciparum Sir2 (PF13_0152, Sir2A); experiment: Plasmodium falciparum Sir2A binding compounds – biochemical, small-molecule microarray, 635 nm fluorescence, primary screen (AID 1098); conditions: fluorescence 635 nm, higher = more signal;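 also: score merges spot fluorescence intensity with its signal-to-noise ratio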
# [2] = probe aDKK1 binding to arrayed compounds – biochemical, biotinylated probe, 635/667 nm fluorescence, primary screen (AID 1099); conditions: small-molecule microarray, higher = more signal;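 also: score merges 667nm spot fluorescence with signal to noise across triplicate slides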
# [3] = probe aCHRDL2 binding to arrayed compounds – biochemical, biotinylated probe, 635/667 nm fluorescence, primary screen (AID 1100); conditions: small-molecule microarray, higher = more signal
# [4] = change in splice reporter luminescence, either direction, cell-based, HEK293, spliceosome inhibition project, primary screen (AID 1101); conditions: HEK293 splicing luciferase reporter, 24 h, higher = more signal, called active from +8 up or from −8 down;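 also: HEK293 cells carrying a splicing-competent luciferase reporter gene; test concentration not given here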
# [5] = target: Fibroblast growth factor 10 (Homo sapiens) (UniProt O15520); experiment: compounds binding fibroblast growth factor 10 – biochemical, small-molecule microarray, 635 nm fluorescence, primary screen (AID 1102); conditions: FGF10 binding, fluorescence 635 nm, higher = more signal
# [6] = test system: glycogen synthase kinase-3 (GSK3A per assay name; protocol says GSK3B); experiment: compounds binding glycogen synthase kinase-3 – biochemical, small-molecule microarray, 635 nm fluorescence, GSK3A, primary screen (AID 1103); conditions: fluorescence 635 nm, higher = more signal; also: the record names both GSK3A and GSK3B
# [7] = target: Epidermal growth factor receptor (Homo sapiens) (UniProt P00533); experiment: compounds binding epidermal growth factor receptor – biochemical, small-molecule microarray, 635 nm fluorescence, primary screen (AID 1104); conditions: EGFR binding, higher = more signal;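 also: score merges 667 nm emission intensity with spot signal to noise over triplicate slides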
# [8] = target: Follistatin-related protein 3 (Homo sapiens) (UniProt O95633); experiment: compounds binding follistatin-related protein 3 – biochemical, small-molecule microarray, 635 nm fluorescence, primary screen (AID 1105); conditions: FSTL3 binding, higher = more signal;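 also: score merges emission near 667 nm and signal to noise per printed spot across three slides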
# [9] = target: Dickkopf-related protein 1 (Homo sapiens) (UniProt O94907); experiment: small molecules binding DKK1 protein – biochemical, small-molecule microarray, 635 nm fluorescence scan, primary screen (AID 1106); conditions: higher = more signal;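 also: score merges emission near 667 nm with signal to noise over three replicate slides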
# [10] = test system: Inhibin beta A chain (activin A); experiment: small molecules binding activin A – biochemical, small-molecule microarray, 635 nm fluorescence scan, primary screen (AID 1107); conditions: INHBA, higher = more signal;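 also: mouse activin A protein probed at 4.33 µg/mL on printed slides; score merges bound-protein fluorescence near 667 nm with spot signal-to-noise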
# [11] = test system: Human papillomavirus type 1a protein E7 (residues 44-93); experiment: small molecules binding HPV E7 44-93 – biochemical, small-molecule microarray, residues 44-93, 635 nm fluorescence, primary screen (AID 1108); conditions: fluorescence 635 nm, higher = more signal;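 also: E7 fragment applied at 1 µg/mL in TBST for 1 h at 4 C; score combines spot fluorescence with its signal to noise ratio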
# [12] = hepatitis C replication reporter changes, two-sided – Huh7 cells, luciferase reporter, HCV replication inhibitor project, primary screen (AID 1109); conditions: Huh7 HCV replicon luciferase reporter, 48 h; higher = more signal;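 also: huh7 hepatoma cells harbouring a luciferase neomycin HCV replicon reporter; luciferase luminescence as measure of HCV replicon replication; test concentration not given here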
# [13] = target: Left-right determination factor 2 (Homo sapiens) (UniProt O00292); experiment: small molecules binding LEFTY2 protein – biochemical, small-molecule microarray, 635 nm fluorescence scan, primary screen (AID 1110); conditions: higher = more signal
# [14] = target: Calmodulin-1 (Homo sapiens) (UniProt P0DP23); experiment: small molecules binding calmodulin-1 with EGTA – biochemical, small-molecule microarray, Cy5-labelled CALM1, profiling panel (AID 1111); conditions: Cy5-CALM1 binding fluorescence, higher = more signal;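 also: labelled calmodulin applied in Tris saline Tween buffer holding calcium plus EGTA and DTT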
# [15] = target: Calmodulin-1 (Homo sapiens) (UniProt P0DP23); experiment: small molecules binding Ca-loaded calmodulin-1 – biochemical, small-molecule microarray, Cy5-labelled CALM1, plus calcium, artefact control for SMM control-protein annotation, profiling panel (AID 1112); conditions: Cy5-CALM1 binding fluorescence, higher = more signal;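 also: score merges spot fluorescence with signal to noise from triplicate slides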
# [16] = probe aWnt5a binding to arrayed compounds – biochemical, biotinylated probe, 635/667 nm fluorescence, primary screen (AID 1113); conditions: small-molecule microarray, higher = more signal;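 also: score merges 667 nm fluorescence intensity with signal-to-noise per printed feature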
# [17] = probe aShh binding to arrayed compounds – biochemical, biotinylated probe, 635/667 nm fluorescence, primary screen (AID 1114); conditions: small-molecule microarray, higher = more signal;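 also: probe is biotin-labelled aShh protein from a stem cell growth factor screen; measures binding of labelled protein to compounds printed on the slide; score merges feature fluorescence at 667 nm with signal-to-noise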
# [18] = probe aNog binding to arrayed compounds – biochemical, biotinylated probe, 635/667 nm fluorescence, primary screen (AID 1115); conditions: small-molecule microarray, higher = more signal;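 also: probe is biotinylated aNog protein used at 0.15 µg/mL for 1 h at 4 C; z-score combines 667 nm fluorescence of each spot with its signal to noise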
# [19] = target: Torsin-1A-interacting protein 1 (Homo sapiens) (UniProt Q5JTV8); experiment: compound microarray binding of lysate hLAP1 – cell lysate, small-molecule microarray, COS7 lysate, 635/667 nm fluorescence, primary screen (AID 1116); conditions: 635 nm fluorescence, higher = more signal
# [20] = target: Alpha-bungarotoxin (Bungarus multicinctus) (UniProt P60615); experiment: compounds binding labelled alpha-BTX control protein – biochemical, small-molecule microarray, Alexa647 label, 635/667 nm fluorescence, artefact control for SMM control protein annotation, profiling panel (AID 1117); conditions: alpha-BTX-A647 binding fluorescence, higher = more signal
# Sequence of Alpha-bungarotoxin (Bungarus multicinctus) (P60615 whole entry, looked up): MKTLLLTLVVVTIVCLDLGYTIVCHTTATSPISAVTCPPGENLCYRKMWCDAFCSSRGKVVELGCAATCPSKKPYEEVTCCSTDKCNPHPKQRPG
# Sequence of Follistatin-related protein 3 (Homo sapiens) (O95633 whole entry, looked up): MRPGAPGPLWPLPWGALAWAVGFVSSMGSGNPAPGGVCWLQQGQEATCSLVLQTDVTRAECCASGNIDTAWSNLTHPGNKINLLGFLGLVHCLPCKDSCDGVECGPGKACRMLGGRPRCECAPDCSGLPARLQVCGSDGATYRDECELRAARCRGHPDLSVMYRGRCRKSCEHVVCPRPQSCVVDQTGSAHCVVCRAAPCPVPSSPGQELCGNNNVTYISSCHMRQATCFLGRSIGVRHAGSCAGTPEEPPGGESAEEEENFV
# Sequence of Torsin-1A-interacting protein 1 (Homo sapiens) (Q5JTV8 whole entry, looked up): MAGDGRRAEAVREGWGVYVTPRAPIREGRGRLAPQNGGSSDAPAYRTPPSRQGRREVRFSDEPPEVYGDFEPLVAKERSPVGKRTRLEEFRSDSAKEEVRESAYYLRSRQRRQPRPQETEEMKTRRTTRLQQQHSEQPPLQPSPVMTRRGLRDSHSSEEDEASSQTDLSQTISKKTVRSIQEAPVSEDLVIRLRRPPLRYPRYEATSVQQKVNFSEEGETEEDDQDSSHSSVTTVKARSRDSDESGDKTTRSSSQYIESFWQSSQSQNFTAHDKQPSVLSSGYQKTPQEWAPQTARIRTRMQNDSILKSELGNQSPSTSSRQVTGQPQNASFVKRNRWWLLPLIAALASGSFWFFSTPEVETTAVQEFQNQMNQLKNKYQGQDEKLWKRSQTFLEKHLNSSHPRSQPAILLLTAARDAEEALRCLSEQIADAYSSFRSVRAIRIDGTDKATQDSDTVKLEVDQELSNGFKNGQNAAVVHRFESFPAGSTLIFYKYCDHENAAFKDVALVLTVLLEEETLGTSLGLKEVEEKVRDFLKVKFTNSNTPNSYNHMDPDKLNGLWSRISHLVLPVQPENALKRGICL
# Sequence of Dickkopf-related protein 1 (Homo sapiens) (O94907 whole entry, looked up): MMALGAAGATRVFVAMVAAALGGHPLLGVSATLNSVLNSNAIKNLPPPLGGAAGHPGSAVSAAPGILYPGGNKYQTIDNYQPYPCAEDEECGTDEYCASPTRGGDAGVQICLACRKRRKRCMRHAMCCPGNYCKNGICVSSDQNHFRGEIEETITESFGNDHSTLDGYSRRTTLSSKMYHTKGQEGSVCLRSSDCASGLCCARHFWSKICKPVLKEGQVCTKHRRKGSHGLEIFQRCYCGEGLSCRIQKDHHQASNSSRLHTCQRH
# Sequence of Epidermal growth factor receptor (Homo sapiens) (P00533 whole entry, looked up): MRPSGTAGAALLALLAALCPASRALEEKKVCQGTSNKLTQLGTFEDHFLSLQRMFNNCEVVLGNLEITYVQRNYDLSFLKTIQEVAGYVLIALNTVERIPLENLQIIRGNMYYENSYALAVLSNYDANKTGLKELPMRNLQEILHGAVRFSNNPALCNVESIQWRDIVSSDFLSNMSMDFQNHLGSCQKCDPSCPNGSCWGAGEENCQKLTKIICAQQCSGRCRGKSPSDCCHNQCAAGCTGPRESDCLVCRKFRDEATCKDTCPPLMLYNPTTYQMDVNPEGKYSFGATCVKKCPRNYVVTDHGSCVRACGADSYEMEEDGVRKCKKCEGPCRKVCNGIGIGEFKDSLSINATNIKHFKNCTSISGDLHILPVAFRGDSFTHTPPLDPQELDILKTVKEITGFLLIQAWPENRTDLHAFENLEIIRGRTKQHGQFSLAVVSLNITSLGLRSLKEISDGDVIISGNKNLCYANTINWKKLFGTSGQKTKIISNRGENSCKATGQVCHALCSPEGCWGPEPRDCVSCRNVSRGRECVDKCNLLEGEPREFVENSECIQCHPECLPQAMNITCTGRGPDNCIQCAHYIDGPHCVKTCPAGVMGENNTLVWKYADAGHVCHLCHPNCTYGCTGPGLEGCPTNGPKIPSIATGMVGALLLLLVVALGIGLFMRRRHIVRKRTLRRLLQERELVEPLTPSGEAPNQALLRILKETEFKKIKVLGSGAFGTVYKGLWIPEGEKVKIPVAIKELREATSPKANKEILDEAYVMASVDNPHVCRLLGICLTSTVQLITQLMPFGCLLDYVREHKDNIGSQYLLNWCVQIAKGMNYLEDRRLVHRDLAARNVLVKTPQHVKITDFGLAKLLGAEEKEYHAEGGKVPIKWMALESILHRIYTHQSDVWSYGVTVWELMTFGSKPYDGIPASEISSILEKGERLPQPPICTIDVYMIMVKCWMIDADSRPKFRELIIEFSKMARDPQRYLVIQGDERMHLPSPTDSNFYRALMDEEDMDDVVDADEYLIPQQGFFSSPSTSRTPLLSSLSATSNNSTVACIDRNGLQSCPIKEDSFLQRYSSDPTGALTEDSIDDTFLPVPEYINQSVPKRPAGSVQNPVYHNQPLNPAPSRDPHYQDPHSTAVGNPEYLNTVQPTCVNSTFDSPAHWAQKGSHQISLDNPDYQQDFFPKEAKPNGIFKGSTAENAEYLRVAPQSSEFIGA
# Sequence of Fibroblast growth factor 10 (Homo sapiens) (O15520 whole entry, looked up): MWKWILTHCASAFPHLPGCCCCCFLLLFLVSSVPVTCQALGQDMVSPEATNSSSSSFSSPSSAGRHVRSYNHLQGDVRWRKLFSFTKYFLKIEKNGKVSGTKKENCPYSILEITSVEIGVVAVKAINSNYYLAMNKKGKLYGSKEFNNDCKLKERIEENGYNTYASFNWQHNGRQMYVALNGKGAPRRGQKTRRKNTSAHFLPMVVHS
# Sequence of Left-right determination factor 2 (Homo sapiens) (O00292 whole entry, looked up): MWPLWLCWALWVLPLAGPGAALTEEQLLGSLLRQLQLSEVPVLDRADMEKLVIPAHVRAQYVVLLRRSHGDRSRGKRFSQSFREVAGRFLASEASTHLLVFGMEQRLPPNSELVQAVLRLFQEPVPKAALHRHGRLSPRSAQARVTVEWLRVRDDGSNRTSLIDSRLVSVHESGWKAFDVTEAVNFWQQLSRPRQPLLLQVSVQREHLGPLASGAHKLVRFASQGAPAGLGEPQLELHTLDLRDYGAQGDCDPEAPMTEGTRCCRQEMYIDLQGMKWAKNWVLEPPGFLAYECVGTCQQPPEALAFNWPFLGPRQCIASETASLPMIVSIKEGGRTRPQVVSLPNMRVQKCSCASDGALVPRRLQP
Compound,composite z-score [1],composite z-score [2],composite z-score [3],z-score [4],composite z-score [5],composite z-score [6],composite z-score [7],composite z-score [8],composite z-score [9],composite z-score [10],composite z-score [11],z-score [12],composite z-score [13],composite z-score [14],composite z-score [15],composite z-score [16],composite z-score [17],composite z-score [18],composite z-score [19],composite z-score [20]
CC(C)[C@H]1NC(=O)[C@@]23C(=O)N[C@@H](Cc4ccccc4)C2[C@H](C)[C@@]2(C)O[C@H]2C3/C=C/CCC/C=C/CNC(=O)[C@H](Cc2ccccc2)NC1=O (stereo not given in full),1.39,-0.339,-0.32,0.286 (inactive),0.106,0.291,-0.023,0.0435,0.147,0.943,1.41,-0.565,-0.0883,-0.773,-0.806,-0.148,-0.156,-0.455,-0.148,-0.498
COCCOC(=O)N1C(=O)[C@@]2(c3cc(C#CCC(C(=O)OC)C(=O)OC)ccc31)[C@H](c1ccc(OCCO)cc1)N1[C@H](c3ccccc3)[C@H](c3ccccc3)OC(=O)[C@H]1[C@@H]2C(=O)Nc1nc2ccccc2s1,1.02,0.0317,-0.108,0.907 (inactive),0.84,1.06,0.292,1.08,0.279,0.495,1.16,-2.06,0.423,1.05,-0.0309,-0.0202,-0.0793,-0.114,0.743,1.06
COc1ccc(C(O)C2C=CC3C(=O)N(c4ccccc4)C(=O)C3N2Nc2ccccc2F)cc1 (stereo not given),1.47,0.447,1,0.747 (inactive),0.111,0.102,-0.296,0.0817,-0.81,0.685,0.726,-0.139,-0.591,0.528,0.062,-0.0991,0.0062,0.853,0.982,1.01
COCCCNC(=O)[C@@H]1c2ccccc2C(=O)N(C2Cc3ccccc3C2)[C@H]1c1ccc(CO)cc1,0.122,0.299,0.186,0.0141 (inactive),0.639,1.04,0.172,0.121,0.447,0.952,0.661,-0.689,0.173,-0.362,-0.518,-0.152,-0.229,-0.532,0.685,-0.0047
O=C1C2C=CC(C(O)c3cccc(O)c3)N(Nc3ccccc3)C2C(=O)N1c1ccccc1 (stereo not given),-0.131,0.305,0.272,-0.664 (inactive),0.134,-0.194,0.112,-0.0752,-0.347,0.959,0.752,-0.424,-0.0995,0.46,0.16,0.0077,0.398,0.496,0.539,0.546
CCCCCCCCCCC(O)C1C=CC2C(=O)N(c3ccccc3)C(=O)C2N1Nc1ccccc1F (stereo not given),0.565,0.0158,0.973,1.25 (inactive),-0.387,-0.676,-0.571,-0.292,-0.867,1.21,0.648,-0.211,-0.24,1.03,1.07,-0.0715,0.246,0.238,0.0092,0.533
CC(C)=CCCC(C)=CC(O)C1C=CC2C(=O)N(c3ccccc3)C(=O)C2N1Nc1ccccc1F (stereo not given),1.33,0.0643,0.0744,-0.652 (inactive),0.85,0.403,0.329,0.587,-0.0093,0.418,0.961,-1.43,-0.0742,1.67,-0.132,-0.171,-0.414,-0.196,2.19,0.529
CC=CC(O)C1C=CC2C(=O)NC(=O)C2N1Nc1ccccn1 (stereo not given),0.733,-0.0419,-0.185,1.12 (inactive),0.22,0.717,0.673,0.6,0.697,1.25,0.434,0.634,0.44,-0.242,-1.1,-0.254,-0.0211,0.342,0.372,0.439
COCC(=C=CC[C@@H](O)c1cccc(OCCO)c1)CCO,1.03,0.0771,0.268,0.317 (inactive),0.984,0.162,-0.846,0.167,-0.111,0.598,0.328,0.22,-0.313,0.32,0.281,0.129,-0.372,-0.0987,0.69,1.73
C=C(/C(=C/C[C@@H](OC(=O)c1ccncc1)c1cccc(OCCO)c1)c1cnc2ccccc2c1)C(C)C,0.198,0.0215,0.415,-0.537 (inactive),1.5,1.18,0.922,1.51,0.858,1.52,1.08,-1.96,0.775,0.0848,0.11,0.0215,-0.0769,0.419,1.37,2.57
C=C(CCCC)C(=O)CC[C@H](OC(=O)c1ccccc1-c1ccccc1C(=O)O)c1ccccc1OCCO,0.855,-0.475,-0.336,2.02 (inactive),0.271,-0.218,-0.226,-0.279,0.145,1.28,0.166,-2.31,-0.171,-0.378,-0.814,-0.0944,0.318,0.397,0.442,0.26
COc1cc(NN2C(C(O)c3cc(OC)c(OC)c(OC)c3)C=CC3C(=O)N(c4ccccc4)C(=O)C32)cc(OC)c1OC (stereo not given),0.815,0.981,0.561,0.269 (inactive),1.26,1.3,0.165,1.1,0.101,0.759,1.41,-1.54,0.307,2.02,0.986,0.145,-0.0193,0.756,1.56,2.35
CCCCCN1CC=CC23O[C@@H]4C=CCOC(=O)[C@@H]4[C@H]2C(=O)N(CCO)[C@@H]3C1=O (stereo not given in full),-0.0015,-0.314,0.634,0.374 (inactive),-0.318,-0.527,-1.17,-1.3,-1.25,0.393,0.673,0.644,-0.397,-0.343,0.595,-0.172,-0.138,-0.305,0.665,-0.514
CCOC(=O)C1=CCC(c2ccccc2)N(S(=O)(=O)c2ccc([N+](=O)[O-])cc2)C1 (stereo not given),-0.0755,0.36,0.507,-0.33 (inactive),-0.16,0.265,0.0475,0.163,-0.115,0.918,0.992,-1.93,-0.276,-0.36,-0.0871,-0.147,0.0048,-0.425,0.853,-0.165
COCCOC(=O)N1C(=O)[C@@]2(c3cc(C#CC4=CCCCC4)ccc31)[C@H](C(=O)N1CCCCCCC1)[C@H]1C(=O)O[C@H](c3ccccc3)[C@H](c3ccccc3)N1[C@@H]2c1ccc(OCCO)cc1,1.23,0.977,0.734,-0.611 (inactive),1.03,1.17,0.825,1.23,0.835,1.43,1.18,-2.08,0.654,1.02,1.04,0.302,0.936,-0.412,1.05,0.845
COc1ccc([Si](C)(C)[C@H]2[C@H](CCO)O[C@@]3(C(=O)N(Cc4ccccc4)c4ccc(N5CCOC5=O)cc43)[C@@H]2C)cc1,0.821,0.0261,-0.214,-0.711 (inactive),0.977,0.411,0.398,0.277,0.0837,0.212,0.27,-4.13,0.28,0.284,0.299,-0.0239,0.0062,0.325,0.673,0.0997
O=C1[C@@H]2[C@@H](CC(COc3ccccc3)=C3[C@@H](CCc4ccccc4)OB(O)C[C@@H]32)C(=O)N1Cc1ccccc1,0.393,-0.185,-0.23,-0.74 (inactive),0.747,0.081,0.292,0.163,0.147,0.343,-0.458,-1.36,0.222,0.0454,0.171,-0.124,-0.0011,-0.465,-0.0169,-0.0025
C=C(C)[C@@H]1CC=C(C(O)C2C=CC3C(=O)N(c4ccccc4)C(=O)C3N2Nc2ccc(C#N)cc2)CC1 (stereo not given in full),1.31,0.327,1.15,0.857 (inactive),0.997,1.31,0.628,1.34,-0.0273,0.749,1.47,-0.768,0.0506,1.75,0.424,-0.0431,0.0469,1.5,-0.243,1.92
CC(C)CNC(=O)[C@@]1(c2ccc([N+](=O)[O-])cc2)CC(=O)N(C2CCCCC2)[C@@H]1c1ccc(CO)cc1,0.388,0.368,0.453,-0.472 (inactive),0.735,0.484,0.103,0.0017,-0.362,0.517,0.292,-1.07,0.155,0.1,-0.151,-0.0539,-0.0553,0.323,2,0.0127
Cc1nc2cc(Br)ccc2c(=O)n1Cc1cccc(O)c1,0.547,-0.136,-0.282,-0.0746 (inactive),0.89,0.768,0.416,0.782,1.16,-0.022,0.804,0.201,0.874,0.523,0.302,-0.0263,-0.0946,0.761,1.21,-0.0871
O=C1[C@@]23C=C(Br)[C@H](C[C@@H]2COC3)[C@@]12CO2,0.35,-0.419,-0.555,0.536 (inactive),0.266,0.638,0.566,0.514,0.449,0.262,0.368,-2.52,0.531,-0.293,-0.87,-0.102,-0.0396,-0.172,0.245,0.53
